Results on 8 compounds are retold here after PubChem BioAssay (EPA / NIEHS).

Active and inactive are the calls of the source. How the source made its calls, unless noted: active means hit-call score of the fitted dose curve at least 0.9, where 1 is the maximum; inactive means score below 0.9.

The test system of the first assay is IYD (gene 389434). The experiment in a line: CCTE_GLTED_hIYD: CCTE's human Iodotyrosine Deiodinase (xIYD) Inhibition Assay, Great Lakes Toxicology and Ecology Division (GLTED) Lab (AID 2284317; active means hit-call score of the fitted dose curve at least 0.9, where 1 is the maximum;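 further: cell-free human IYD enzyme made in baculovirus insect cells; iodide freed from monoiodotyrosine measured by cerium arsenite color change at 420 nm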).
Settings: not given
In short, it runs like this:
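Deiodination of MIT by insect-cell-produced human IYD is measured after a 3 h incubation with test chemical. Free iodide passes through a Dowex column and accelerates Sandell-Kolthoff Ce4+ reduction, read at 420 nm; run in triplicate.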
With `CCOc1cccc(-n2cc(C(=O)N3CCN(c4cc(C(=O)O)c5ccccc5c4)CC3)nc2-c2ccc(C)cc2)c1`, the AC50 (commonly the midpoint of the concentration-response curve, whichever way the signal moves) was 116 µM (active).

Consider `O=C(OC[C@H]1O[C@@H](OC(=O)c2cc(O)c(O)c(OC(=O)c3cc(O)c(O)c(O)c3)c2)[C@H](OC(=O)c2cc(O)c(O)c(OC(=O)c3cc(O)c(O)c(O)c3)c2)[C@@H](OC(=O)c2cc(O)c(O)c(OC(=O)c3cc(O)c(O)c(O)c3)c2)[C@@H]1OC(=O)c1cc(O)c(O)c(OC(=O)c2cc(O)c(O)c(O)c2)c1)c1cc(O)c(O)c(OC(=O)c2cc(O)c(O)c(O)c2)c1`, for which the AC50 was 13.3 µM (active).

In the case of `CN(C)c1ccc(N=NS(=O)(=O)O)cc1`, the AC50 is 47.9 µM (active).

System in another assay: not listed separately
As to the kind of experiment: CCTE_Deisenroth_5AR_NBTE_donor: CCTE's 5alpha-reductase NanoBRET Target Engagement Assay […], Deisenroth Lab (AID 2284319). As to conditions: actives raise or lower the signal. In outline: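 HEK293T cells transiently expressing SRD5A2-NanoLuc, exposed 5 h to chemicals (8 points, 10 nM - 29.9 uM), with testosterone tracer for the final 2 h. Donor luminescence at 460 nm read after Nano-Glo substrate plus extracellular NanoLuc inhibitor; bidirectional fit versus DMSO.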
On the technique in general: In BRET a luciferase serves as donor, and the signal depends on an acceptor being close.
With `O=C(O)c1cc(N=Nc2ccc(S(=O)(=O)Nc3ccccn3)cc2)ccc1O`, the result was inactive.

In the case of `CCC(C)(C)C(=O)O[C@H]1C[C@@H](C)C=C2C=C[C@H](C)[C@H](CC[C@@H]3C[C@@H](O)CC(=O)O3)[C@H]21`, the outcome was inactive.

Take `CC[C@H]1OC(=O)[C@H](C)[C@@H](O[C@H]2C[C@@](C)(OC)[C@@H](O)[C@H](C)O2)[C@H](C)[C@@H](O[C@@H]2O[C@H](C)C[C@H](N(C)C)[C@H]2O)[C@](C)(O)C[C@@H](C)C(=O)[C@H](C)[C@@H](O)[C@]1(C)O`: the compound was called inactive.

Regarding `Nc1ccc(Nc2ccccc2)cc1`, the AC50 was 28.3 µM (active).

For `O=C(OC[C@H]1O[C@@H](OC(=O)c2cc(O)c(O)c(OC(=O)c3cc(O)c(O)c(O)c3)c2)[C@H](OC(=O)c2cc(O)c(O)c(OC(=O)c3cc(O)c(O)c(O)c3)c2)[C@@H](OC(=O)c2cc(O)c(O)c(OC(=O)c3cc(O)c(O)c(O)c3)c2)[C@@H]1OC(=O)c1cc(O)c(O)c(OC(=O)c2cc(O)c(O)c(O)c2)c1)c1cc(O)c(O)c(OC(=O)c2cc(O)c(O)c(O)c2)c1`, the result was inactive.

Turning to `CN(C)c1ccc(N=NS(=O)(=O)O)cc1`, the compound was called inactive.

Turning to `CCOC(=O)c1ccc(C2CCC(NC[C@H](O)COc3ccc(O)c(NS(C)(=O)=O)c3)CC2)cc1` (some centres not stated), the concentration at half-maximal activity (AC50) is 62.7 µM (active).

System in another assay: not listed separately
The experiment in a line: CCTE_Deisenroth_5AR_NBTE_acceptor: CCTE's 5alpha-reductase NanoBRET Target Engagement Assay - Autofluorescence Screen, Deisenroth Lab (AID 2284321).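 Further: compound fluorescence in the acceptor channel under 460 nm excitation flags autofluorescence artifacts.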 As to conditions: actives raise or lower the signal. In outline: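 Autofluorescence counter-screen: chemicals at an assumed nominal 100 uM in DMSO were scanned in three independent runs with 460 nm excitation. Gain or loss of acceptor signal was fitted bidirectionally against DMSO.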
As to `O=C(O)c1cc(N=Nc2ccc(S(=O)(=O)Nc3ccccn3)cc2)ccc1O`, the result was inactive.

Turning to `CCC(C)(C)C(=O)O[C@H]1C[C@@H](C)C=C2C=C[C@H](C)[C@H](CC[C@@H]3C[C@@H](O)CC(=O)O3)[C@H]21`, the compound was called inactive.

For `CC[C@H]1OC(=O)[C@H](C)[C@@H](O[C@H]2C[C@@](C)(OC)[C@@H](O)[C@H](C)O2)[C@H](C)[C@@H](O[C@@H]2O[C@H](C)C[C@H](N(C)C)[C@H]2O)[C@](C)(O)C[C@@H](C)C(=O)[C@H](C)[C@@H](O)[C@]1(C)O`, the compound was called inactive.

With `Nc1ccc(Nc2ccccc2)cc1`, the AC50 was 31.5 µM (active).

`O=C(OC[C@H]1O[C@@H](OC(=O)c2cc(O)c(O)c(OC(=O)c3cc(O)c(O)c(O)c3)c2)[C@H](OC(=O)c2cc(O)c(O)c(OC(=O)c3cc(O)c(O)c(O)c3)c2)[C@@H](OC(=O)c2cc(O)c(O)c(OC(=O)c3cc(O)c(O)c(O)c3)c2)[C@@H]1OC(=O)c1cc(O)c(O)c(OC(=O)c2cc(O)c(O)c(O)c2)c1)c1cc(O)c(O)c(OC(=O)c2cc(O)c(O)c(O)c2)c1`: the outcome was inactive.

On to `CN(C)c1ccc(N=NS(=O)(=O)O)cc1`, for which the call was inactive.

Turning to `CCOC(=O)c1ccc(C2CCC(NC[C@H](O)COc3ccc(O)c(NS(C)(=O)=O)c3)CC2)cc1` (some centres not stated), the half-maximal activity concentration (AC50) was 50 µM (active).
